Assay results: PubChem BioAssay
Inconclusive results are not listed. Activity calls are given as the source filed them.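 Rule for the calls, unless noted: active = viability at or below 30% in both replicate assays; inconclusive = viability at or below 30% in just one of the two assays; inactive = the rest.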

How the values were obtained:
[1] = Her2 expression decrease, cell viability multiplex – SKBR3 breast tumor cells, AlphaScreen, ATP viability, primary screen (AID 461;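 active = Her2 level under about 52% in both replicate screens, with viability over 70% of control, limit read from the data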;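 for Her2 level: lower value means less Her2 protein in the cells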;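 for viability: percent of carrier control wells set as 100% viability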); conditions: SKBR3 Her2 protein level, 18-24 h, measured here: SKBR3 viability, ATP luminescence, at 10 µM
[2] = target: Receptor tyrosine-protein kinase erbB-2 (Homo sapiens) (UniProt P04626); assay: as above; conditions: 18-24 h, at 10 µM, stronger effect = lower value
Sequence of Receptor tyrosine-protein kinase erbB-2 (Homo sapiens) (P04626 whole entry, looked up): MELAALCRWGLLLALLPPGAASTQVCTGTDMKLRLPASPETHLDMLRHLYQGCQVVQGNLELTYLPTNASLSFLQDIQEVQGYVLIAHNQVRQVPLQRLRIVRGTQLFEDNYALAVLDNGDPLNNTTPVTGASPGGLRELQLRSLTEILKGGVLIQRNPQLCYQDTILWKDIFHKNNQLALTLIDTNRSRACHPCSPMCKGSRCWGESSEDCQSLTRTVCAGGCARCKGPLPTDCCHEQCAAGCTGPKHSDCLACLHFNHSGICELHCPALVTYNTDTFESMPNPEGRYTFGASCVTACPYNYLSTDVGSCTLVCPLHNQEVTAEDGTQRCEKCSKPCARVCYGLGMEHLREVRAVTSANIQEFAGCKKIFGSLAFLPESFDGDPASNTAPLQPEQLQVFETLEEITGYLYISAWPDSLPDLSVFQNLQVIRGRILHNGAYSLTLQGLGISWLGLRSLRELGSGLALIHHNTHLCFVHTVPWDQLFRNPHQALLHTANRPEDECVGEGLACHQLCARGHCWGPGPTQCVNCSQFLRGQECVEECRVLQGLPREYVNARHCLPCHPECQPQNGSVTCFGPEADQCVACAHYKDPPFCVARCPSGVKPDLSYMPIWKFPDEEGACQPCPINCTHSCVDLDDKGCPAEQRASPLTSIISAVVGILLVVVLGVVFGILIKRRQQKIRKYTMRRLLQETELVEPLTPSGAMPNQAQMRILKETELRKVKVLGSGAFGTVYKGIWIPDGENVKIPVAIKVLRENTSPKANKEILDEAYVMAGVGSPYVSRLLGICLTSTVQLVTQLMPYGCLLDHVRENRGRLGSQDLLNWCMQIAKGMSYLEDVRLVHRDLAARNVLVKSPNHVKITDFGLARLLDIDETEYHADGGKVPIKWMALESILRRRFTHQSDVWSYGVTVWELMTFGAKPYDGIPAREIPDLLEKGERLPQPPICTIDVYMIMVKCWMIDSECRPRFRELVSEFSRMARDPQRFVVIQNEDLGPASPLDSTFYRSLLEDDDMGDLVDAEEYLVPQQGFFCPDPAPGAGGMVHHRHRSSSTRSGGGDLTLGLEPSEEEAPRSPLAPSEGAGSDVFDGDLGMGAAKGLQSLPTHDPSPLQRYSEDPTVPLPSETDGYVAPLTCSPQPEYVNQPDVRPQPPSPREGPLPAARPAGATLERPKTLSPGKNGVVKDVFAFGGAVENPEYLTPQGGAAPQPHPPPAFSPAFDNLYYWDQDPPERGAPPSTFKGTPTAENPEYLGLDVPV

[3] = reduced viability of SK-BR-3 breast cancer cells – cell-based, 24 h, human, pilot screen (AID 572;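 active = viability at or below 10% of carrier control in both of two separate runs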;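 note: compound exposure lasted between 18 and 24 h rather than exactly 24 h; 100% = carrier-treated control wells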); conditions: SK-BR-3 viability, CellTiter-Glo luminescence, at 10 µM, stronger effect = lower value
[4] = HUVEC growth inhibition – cell-based, human, primary screen (AID 575); conditions: HUVEC proliferation, CellTiter-Glo luminescence, 72 h; at 10 µM; stronger effect = lower value;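 note: 100% = median of untreated cell wells with 0.1% DMSO on each plate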
[5] = H69AR cell proliferation blockers – human, duplicate replicates, primary screen (AID 580;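 active = viability at or under a set limit in both replicates, limit being median viability minus 3 SD, cut at about 48% in these data, passing the limit was not always enough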;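 note: 100% = mean luminescence of untreated wells and 0% = no signal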); conditions: H69AR lung tumor cells viability, ATP luminescence, 72 h; at 10 µM; stronger effect = lower value
[6] = MRP1 drug-resistance reversers in H69AR cells – cell-based, doxorubicin co-treatment, pilot screen (AID 601;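 active = viability loss from added drug above about 55%, and viability with drug at most 40%, in both replicates, limit read from the data, passing the limit was not always enough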); conditions: CellTiter-Glo, 72 h, at 10 µM; for differential viability (reversal): stronger effect = higher value
[7] = yeast transport mutant growth inhibition pilot in 384-well plates, post-Golgi transport modulator project (AID 636; in the data active = inhibition above about 31%); conditions: absorbance 615 nm, about 18 h, stronger effect = higher value
[8] = growth suppression of yeast trafficking mutant, preliminary HTS, modulators of trafficking downstream of Golgi apparatus project, 1536-format plate, OD 615 nm (AID 637; in the data active = inhibition above about 30%); conditions: yeast transport mutant growth, absorbance 615 nm, 18 h; stronger effect = higher value
[9] = S. cerevisiae growth inhibition in permissive medium (OD615), pilot counter-assay for S. cerevisiae lifespan shortening project, permissive growth control (AID 705;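 active = growth inhibition above 25% in both replicates, a cutoff set 3 SD above the mean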); conditions: OD615, 24 h, at 10 µM, stronger effect = higher value
[10] = S. cerevisiae growth inhibition in restrictive medium, OD615, pilot screen, restrictive growth control, yeast lifespan reduction project (AID 706;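 active = growth inhibition above a set limit, 3 SD over mean compound inhibition, in both replicates, cut at about 43% in these data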;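 note: modified DeaD lifespan yeast strain shifted to restrictive glucose medium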); conditions: OD615, 48 h, at 10 µM, stronger effect = higher value
[11] = doxorubicin toxicity protection in MRP-1 cells – H69AR cells, CellTiter-Glo, duplicate, MRP-1 activator project, pilot screen (AID 807;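 active = viability increase at or above a cutoff of the median across tested compounds plus 3 SD, cut at about 8.5% in these data, passing the limit was not always enough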;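 note: compound pretreatment 18-22 h then 72 h combined with doxorubicin; 0% = doxorubicin alone and 100% = vehicle without doxorubicin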); conditions: H69AR viability with doxorubicin, CellTiter-Glo luminescence; at 10 µM; stronger effect = higher value
[12] = viability of HCT116 without oncogenic beta-catenin – human colon tumor cells, pilot screen (AID 823;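 active = cell viability at or below a set limit in both duplicate runs, the limit being the all-compound median minus 4 SD, cut at about 23% in these data, passing the limit was not always enough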;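 note: 0% = wells killed by 20 µM Hyamine and 100% = untreated DMSO cell wells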); conditions: HCT116 beta-catenin knockout viability, CellTiter-Glo, 60 h; at 10 µM; stronger effect = lower value
[13] = viability of PTEN-null HCT116 cells – cell-based, HCT116 clonal line, CellTiter-Glo, pilot screen (AID 824;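 active = viability at or below 27.92% in each of two runs, the all-compound median minus 4 SD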;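 note: 0% = 20 µM Hyamine control and 100% = vehicle cell control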); conditions: HCT116 PTEN-deleted viability, 60 h, at 10 µM, stronger effect = lower value
[14] = RAM pathway blockade in budding yeast – dse1pr::URA3 reporter, 5-FOA selection, pilot screen (AID 869;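 active = inhibition over a set limit, the all-compound mean plus 3 SD, in both replicate runs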;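 note: 0% = DMSO wells with no growth and 100% = 10 µM 1-NA-PP1 with full growth; RAM network block rescues cells from 5-FOA so hits raise OD615 growth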); conditions: S. cerevisiae dse1pr::URA3 5-FOA growth, OD615, 2 d; at 10 µM; stronger effect = higher value; strain carries analog-sensitive mutant Cbk1 kinase
[15] = RAM signaling pathway blockade in yeast – S. cerevisiae, Pdr1DBD-CYC8 efflux-inhibited sensitized strain, primary screen (AID 1298;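 active = RAM network inhibition above 8.4% in each of two replicates, 3 SD over the compound average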;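 note: 0% = DMSO untreated cells without growth and 100% = 10 µM 1-NA-PP1 full growth; higher means more yeast growth rescued from 5-FOA killing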); conditions: S. cerevisiae cbk1-as DSE1-URA3 strain, 5-FOA growth OD615, 2 d; at 50 µM; stronger effect = higher value
[16] = H69AR cells + 2 uM doxorubicin, measured here: viability with 2 uM doxorubicin, stronger effect = lower value
[17] = H69AR cells, compound alone cytotoxicity

Structure (SMILES) | viability [1] | Her2 level [2] | viability [3] | viability [4] | viability [5] | differential viability (reversal) ([6]; H69AR cells + 2 uM doxorubicin) | viability [6, 16] | viability [6, 17] | inhibition [7] | inhibition [8] | growth inhibition [9] | growth inhibition [10] | viability increase [11] | viability [12] | viability [13] | inhibition [14] | RAM network inhibition [15]
c1ccn2c(SCc3ccc4c(c3)OCCO4)nnc2c1 | 108% | 108% (inactive) | 108% (inactive) | 93.8% (inactive) | 92.1% (inactive) | 0.37% (inactive) | 91.7% | 92.1% | -3.47% (inactive) | 1.67% (inactive) | 6.86% (inactive) | 12.2% (inactive) | -0.85% (inactive) | 96.6% (inactive) | 99.2% (inactive) | 0.305% (inactive) | 5.34% (inactive)
COc1cc2c(cc1OC)-c1nnc(C)n1C1(CCCC1)C2 | 87% | 105% (inactive) | 87% (inactive) | 114% (inactive) | 99% (inactive) | 0.73% (inactive) | 98.3% | 99% | 1.28% (inactive) | -1.17% (inactive) | -10.2% (inactive) | -16% (inactive) | -2.69% (inactive) | 100% (inactive) | 94% (inactive) | 1.1% (inactive) | 2.81% (inactive)
CCOC(=O)C1CCCN(C(=O)c2cn(C)c(=O)c3cc(OC)c(OC)cc23)C1 (stereo not given) | 96.5% | 99.5% (inactive) | 96.5% (inactive) | 94.2% (inactive) | 91% (inactive) | -9.49% (inactive) | 101% | 91% | -3.38% (inactive) | 4.43% (inactive) | -11.5% (inactive) | -4.87% (inactive) | -3.62% (inactive) | 97% (inactive) | 90.7% (inactive) | 1.17% (inactive) | 1.13% (inactive)
CN1CCN(CC(=O)N2c3ccccc3C(C)(c3ccccc3)CC2(C)C)CC1 (stereo not given) | 87% | 103% (inactive) | 87% (inactive) | 78.8% (inactive) | 65.8% (inactive) | -31.3% (inactive) | 97.1% | 65.8% | -0.38% (inactive) | 2% (inactive) | -9.57% (inactive) | -2.67% (inactive) | -6.54% (inactive) | 49.1% (inactive) | 50.7% (inactive) | 0.685% (inactive) | 1.99% (inactive)
O=C(Nc1ccc2c(c1)OCCO2)c1cnc2n(c1=O)CCS2 | 85.5% | 80.5% (inactive) | 85.5% (inactive) | 105% (inactive) | 79.4% (inactive) | 0.765% (inactive) | 78.7% | 79.4% | 0.93% (inactive) | -2.95% (inactive) | -17.9% (inactive) | 2.96% (inactive) | 3.01% (inactive) | 106% (inactive) | 104% (inactive) | 1.6% (inactive) | 4.19% (inactive)
Cc1nn(C(=O)c2ccoc2C)c(N)c1-c1ccccc1 | 101% | 88.5% (inactive) | 101% (inactive) | 85.9% (inactive) | 92.1% (inactive) | 12.6% (inactive) | 79.5% | 92.1% | -6.27% (inactive) | -2.33% (inactive) | 13% (inactive) | 10.9% (inactive) | 2.64% (inactive) | 78.8% (inactive) | 84.3% (inactive) | 1.68% (inactive) | 7.07% (inactive)
CCOC(=O)C1CCCN(C(=O)c2ccc(CS(=O)(=O)c3ccc(Br)cc3)o2)C1 (stereo not given) | 85.5% | 102% (inactive) | 85.5% (inactive) | 79.5% (inactive) | 95.6% (inactive) | -1.7% (inactive) | 97.3% | 95.6% | -2.93% (inactive) | -3.83% (inactive) | -9.14% (inactive) | -18.5% (inactive) | -1.86% (inactive) | 100% (inactive) | 98.6% (inactive) | 1.39% (inactive) | 3.92% (inactive)
COC(=O)c1cn(C(=O)c2ccc(Br)o2)c2ccccc12 | 89% | 102% (inactive) | 89% (inactive) | 95.9% (inactive) | 88.3% (inactive) | -1.34% (inactive) | 89.6% | 88.3% | 1.03% (inactive) | -1.33% (inactive) | 4.04% (inactive) | 0.5% (inactive) | 0.03% (inactive) | 98.2% (inactive) | 102% (inactive) | 2.23% (inactive) | 4.65% (inactive)
COc1cccc(C2CC(=O)Nc3cc4c(cc32)OCCO4)c1OC(C)C (stereo not given) | 99% | 88.5% (inactive) | 99% (inactive) | 84.6% (inactive) | 41.2% (active) | -29.5% (inactive) | 70.7% | 41.2% | -1.2% (inactive) | -3.61% (inactive) | -3.68% (inactive) | 0.265% (inactive) | -4.91% (inactive) | 65.7% (inactive) | 65% (inactive) | 0.76% (inactive) | 2.97% (inactive)
CCC1CCCCN1CCCNC(=O)CC1Oc2ccc(C)cc2NC1=O (stereo not given) | 110% | 97.5% (inactive) | 110% (inactive) | 74.3% (inactive) | 89.1% (inactive) | -3.82% (inactive) | 92.9% | 89.1% | -2.27% (inactive) | -0.49% (inactive) | 2.28% (inactive) | 0.165% (inactive) | -3.12% (inactive) | 95% (inactive) | 91.1% (inactive) | 1.57% (inactive) | 2.53% (inactive)
